Source: PubChem BioAssay (National Center for Advancing Translational Sciences (NCATS))
In the library only some 6% were active in any assay of this set; here they are far more common.
DRD3 antagonist – qHTS of D3 Dopamine Receptor Antagonist: qHTS; D(3) dopamine receptor (Homo sapiens), P35462; D3R cells, DiscoveRx beta-arrestin luminescence, antagonist mode; stronger effect = lower value; max response, negative = inhibition, %; 360,000 tested, 2.5% active; AID 652054, 2013; in the data active = max response below about -50%; inconclusive = no clear call, values can overlap the other calls; note: % is set by controls: 0 for no effect and ±100 for the full control effect
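Cells expressing the human receptor were seeded at 1500 cells/well, incubated overnight at 37 degrees C in 5% CO2, then exposed to library compounds with dopamine controls for 90 minutes at 37 degrees C before luminescent detection.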
DRD3 agonist – qHTS of D3 Dopamine Receptor Agonist: qHTS | D3R DiscoveRx beta-arrestin cells, luminescence, 90 min | max activation, % | 410,000 tested, 0.58% active | AID 652048, 2013; in the data active = max activation above about 30%; note: 0% is about no effect
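Agonist mode: compounds and dopamine controls were applied to plated cells for 90 min at 37 degrees C after an overnight attachment at 1500 cells/well. Luminescent read-out followed 30 - 60 minutes at room temperature with DiscoveRx detection reagent.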
D1 PAM – Potentiators of Human D1 Dopamine Receptor: qHTS; D(1A) dopamine receptor (Homo sapiens), P21728; HEK293 TREx D1 cells, calcium flux, dopamine EC20 potentiation; potentiation, % at 10 µM; 360,000 tested, 0.036% active; AID 504651, 2011; in the data active = potentiation above about 30%; note: 0% is about no effect
Target sequence (P21728 whole entry, looked up): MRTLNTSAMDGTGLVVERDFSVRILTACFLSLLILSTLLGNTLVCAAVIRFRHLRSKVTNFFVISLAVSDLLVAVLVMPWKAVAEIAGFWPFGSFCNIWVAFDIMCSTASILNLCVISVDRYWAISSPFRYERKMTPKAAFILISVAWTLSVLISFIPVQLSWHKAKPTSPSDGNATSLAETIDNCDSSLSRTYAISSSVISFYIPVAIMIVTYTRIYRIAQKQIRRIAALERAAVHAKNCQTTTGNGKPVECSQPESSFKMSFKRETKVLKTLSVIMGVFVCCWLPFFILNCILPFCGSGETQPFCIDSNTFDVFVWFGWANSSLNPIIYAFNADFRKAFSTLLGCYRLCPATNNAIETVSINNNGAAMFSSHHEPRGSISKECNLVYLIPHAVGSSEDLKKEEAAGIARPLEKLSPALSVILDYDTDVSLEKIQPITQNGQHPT
D1 antagonist – Antagonist of Human D 1 Dopamine Receptor: qHTS | HEK293 TREx D1 cells, calcium flux, dopamine EC80; stronger effect = lower value | activity change, negative = inhibition, % at 10 µM | 360,000 tested, 3.2% active | AID 504652, 2011; in the data active = activity change below about -30%; note: % is set by controls: 0 for no effect and ±100 for the full control effect
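HEK293 T-REx cells expressing inducible, force-coupled D1 receptor; no-wash Ca dye, 30–90 min RT. Cmpd → 180 s read at 1 Hz → EC80 DA → 180 s read.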
D1 agonist – Allosteric Agonists of the Human D1 Dopamine Receptor: qHTS | D(1A) dopamine receptor (Homo sapiens), P21728 | HEK293 T-REx D1 cells, calcium flux, agonist mode | activation, % at 2 µM | 360,000 tested, 1% active | AID 504660, 2011; in the data active = activation above about 30%; note: 0% is about no effect
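Tetracycline-induced HEK293 TREx D1 cells, force-coupled to calcium signalling, were dye-loaded with a no-wash calcium kit. Compound was pin-added after a 10 s baseline. Fluorescence was read kinetically at 1 cycle/s for 180 s, with calcium rises flagged as agonism.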
Active calls of the source: *; ? = inconclusive; . = no result shown; ! = not active in a repeat.

SMILES | DRD3 antagonist | DRD3 agonist | D1 PAM | D1 antagonist | D1 agonist
CN(C)c1ccc(N=Nc2ccc(S(N)(=O)=O)cc2)cc1 | -7 | -10 | -6 | 3 | 4
CCN1CCN(c2cc3c(cc2F)c(=O)c(S(=O)(=O)c2ccc(OC)cc2)cn3CC)CC1 | . | -8 | 3 | 0 | -1
C[N@+]12CCCC[C@@H]1CCC(=C(c1cccs1)c1cccs1)C2 | . | -22 | . | . | .
COc1c(Br)cc(Br)cc1/C=N/NC(=O)c1ccncc1 | -80* | -9 | -8 | 4 | -1
COC(=O)c1ccc(NC(=O)c2cccc(OC)c2)cc1 | 20 | -2 | -3 | -52* | 23
O=C(CCN1CCOCC1)Nc1ccc(F)cc1 | 10 | 2 | -2 | -5 | 5
O=C(CCNS(=O)(=O)c1ccc2c(c1)CCN2C(=O)C1CC1)N1CCN(c2ccccc2F)CC1 | . | -3 | -2 | -19 | 3
Cc1ccc(NS(=O)(=O)c2ccc3c(c2)[C@H]2C=CC[C@H]2[C@@H](c2ccc(F)cc2)N3)cc1C | . | 2 | -1 | -15 | 5
Cc1cc(C)cc(NCc2cc(=O)oc3cc(-c4ccccc4)c(O)cc23)c1 | 8 | -1 | -2 | -4 | 1
COc1cccc(C(=O)Nc2cccc(C(=O)OCc3cc(=O)n4c(C)csc4n3)c2)c1 | . | -7 | 0 | 13 | 0
Cc1cc2c(cc1S(=O)(=O)N(CCN(C)C)Cc1ccco1)OCC(=O)N2 | . | -5 | -4 | -5 | 4
COc1ccc(-c2noc(N3CCC(C(=O)NCc4ccc(F)cc4)CC3)n2)cc1 | 11 | -3 | -10 | -36* | 10
CCOC(=O)C1=C(Cc2ccc(F)cc2)C(=O)c2ccccc2C1=O | -100* | -26 | -2 | -5 | 13
COc1ccc(C(NC(=O)C2CCN(CCOc3ccc(F)cc3)CC2)c2cccs2)cc1 (configuration not stated) | -68* | -24 | . | . | .
Cc1ccccc1Cn1c(CN2CCC(C(=O)NCCN(C)C)CC2)cc2ccccc21 | . | -26 | -3 | -8 | 45*
COc1ccccc1Cc1c(-c2ccc(C#N)cc2)nc2c(Cl)cc(C(F)(F)F)cn12 | -23 | -4 | . | . | .
Cc1ccc2onc(CC(=O)Nc3ccc(C(C)C)cc3)c2c1 | . | -6 | -4 | -74* | 0
Cc1ccc(NC(=O)Nc2cccc([N+](=O)[O-])c2)cc1F | -19 | -4 | -6 | -57* | 32*
COc1ccc(NS(=O)(=O)c2ccc(NC(=S)NC(=O)c3ccc(Br)cc3)cc2)nn1 | -53* | -16 | 8 | -1 | 2
Cc1ccc2c(n1)Oc1ccc(C(C)C(=O)OCC(=O)N(C)C)cc1C2 (configuration not stated) | . | 7 | . | . | .
CC[C@@H](C)CCCCC(=O)N[C@H](CCN)C(=O)N[C@@H](C(=O)N[C@H](CCN)C(=O)N[C@@H]1CCNC(=O)C([C@@H](C)O)NC(=O)[C@@H](CCN)NC(=O)[C@@H](CCN)NC(=O)[C@@H](CC(C)C)NC(=O)[C@@H](Cc2ccccc2)NC(=O)[C@@H](CCN)NC1=O)[C@@H](C)O (some centres not stated) | . | 7 | . | . | .
COCC(N)(c1ccccc1)c1nc2ccccc2n1C (configuration not stated) | -89* | 1 | -3 | 5 | 1
O=C(CSc1nc2scc(-c3ccco3)c2c(=O)n1-c1ccccc1)N1CCOCC1 | 12 | 31* | 6 | 10 | -1
CN(C)CCCCOc1cccc(Br)c1 | -4 | -7 | -3 | -12 | 5
Cc1ccc(NC(=O)N2CCN(Cc3nc4ccc(C)cc4o3)CC2)c(Cl)c1 | . | 15 | -1 | 4 | -1
SMILES | DRD3 antagonist | DRD3 agonist | D1 PAM | D1 antagonist | D1 agonist
NC(=O)NNC1=Nc2cccc3cccc1c23 | 3 | -9 | -10 | -4 | 1
O=C(/C=C/c1cccc([N+](=O)[O-])c1)N1CCN(Cc2ccc3c(c2)OCO3)CC1 | -8 | -4 | -9 | -34* | 2
CCOC(=O)c1c(C)n(-c2ccc(OC)cc2)c2ccc(OC(=O)COc3ccccc3)cc12 | . | 6 | -1 | 3 | 22
Cn1cc(Br)c(C(=O)N/N=C/c2cccc(OC3CSC3)c2)n1 | 4 | 5 | 2 | -30* | 2
O=C(CC1CCCC1)N1CCN(S(=O)(=O)c2ccc(F)cc2)CC1 | 0 | 13 | . | 14 | 7
COc1ccc(Cn2c(O)c(/C=N/NC(=O)c3cccnc3)c3ccccc3c2=O)cc1 | -1 | 0 | 6 | 10 | 90*
Cc1cc(C)c(OCC(=O)N(Cc2cccc(F)c2)Cc2ccco2)c(C)c1 | . | -9 | -1 | -3 | 16
CC1CCN(c2ccc3c(c2)S(=O)(=O)c2cccc(C(=O)NC4CCCCC4)c2C3=O)CC1 | 51 | 4 | -1 | -31* | 35*
COC(=O)c1c(NC(=O)Cc2cccs2)sc2c1CCCC2 | ? | 1 | 1 | 12 | 5
CCOC(=O)c1c(C)[nH]c(C)c1S(=O)(=O)NCC(=O)Nc1ccc(CC)cc1 | . | 1 | -6 | -35* | 6
O=C(O)c1ccc2c(c1)C(=O)N(C(Cc1ccc(O)cc1)C(=O)O)C2=O (configuration not stated) | -70* | -2 | 0 | -17 | 1
CCOC(=O)C1=CC[C@@H](c2ccccc2)N(S(=O)(=O)c2ccc(C)cc2)[C@H]1C#N | -18 | -1 | . | . | .
COc1ccc(Nc2cc(C(=O)NCCCN3CCN(c4ccccc4F)CC3)c3ccccc3n2)c(OC)c1 | . | 13 | -2 | -42* | 0
O=C(CSc1n[nH]c(-c2ccc(F)cc2)n1)N1CCN(c2ccc(F)cc2)CC1 | . | -22 | -2 | 6 | 0
CN(Cc1nc(Cc2ccccc2F)no1)CC1(N2CCOCC2)CCCCC1 | 3 | 15 | -7 | 0 | 1
O=C(N/N=C/c1sc2ccccc2c1O)c1ccccc1 | 0 | -22 | -1 | 10 | 60*
O=C(Cn1nc(Cc2cccnc2)c2ccccc2c1=O)Nc1ccc(F)c(Cl)c1 | . | 39* | 3 | 15 | 2
CC(=O)c1cccc(NC(=O)/C=C/c2ccc([N+](=O)[O-])s2)c1 | -69* | -17 | -2 | -8 | 0
CCCC(C(=O)Nc1ccc(C)c(S(=O)(=O)N2CCOCC2)c1)c1ccccc1 (configuration not stated) | 4 | 1 | -4 | 3 | 2
O=C(Cc1cccc(C(F)(F)F)c1)Nc1cc(S(=O)(=O)N2CCOCC2)ccc1N1CCCC1 | 11 | -4 | -24 | -43* | 1
CCc1ccc(NC(=O)CSc2nc(CSc3ccc(C)cc3)cc(=O)[nH]2)cc1 | -17 | -9 | -6 | -4 | 2
COc1ccc(CCN(C)CC(O)COC(c2ccc(F)cc2)c2ccc(F)cc2)cc1OC (configuration not stated) | -61* | -20 | -19 | -27 | 33*
CCCN(CCC)CC(O)CN(c1cc([N+](=O)[O-])ccc1OC)S(=O)(=O)c1ccccc1 (configuration not stated) | -65* | -1 | 0 | 3 | 1
